Assay results reported in PubChem BioAssay AID1159580 (chemical genetic matrix, 2015).
Hit rate of the full screen: of about 5,500 compounds, about 2,000 (36%) were called active. Not shown: some 18% with an inconclusive outcome. No stated cut-off is given here; in the data, active means normalized growth mostly below about 0.91 (no sharp cut-off); inconclusive means no clear call, values can overlap the other calls; inactive means mostly above about 0.92. The list shows a part of the results.

Assay: chemical genetic growth profiling, strain panel (AID 1159580);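 further: tested at 20 µM; growth read once vehicle control cultures reached saturation at 30 °C; 1 = growth at the plate median or of vehicle wells; lower values mean less growth of the strain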
Details: growth OD

Measured: normalized growth

NC[C@H]1O[C@H](OC2[C@@H](N)C[C@@H](N)[C@H](O[C@H]3O[C@H](CO)[C@@H](O)[C@H](N)[C@H]3O)[C@H]2O)[C@H](O)[C@@H](O)[C@@H]1O (some centres undefined)
inactive: S. cerevisiae deletion strains, locus YJR066W, strain TOR1, hits give low values 0.956 | S. cerevisiae deletion strains, locus YJR075W, strain HOC1, hits give low values 0.996 | S. cerevisiae deletion strains, locus YKL009W, strain mrt4, hits give low values 0.985 | S. cerevisiae deletion strains, locus YKL068W, hits give low values 0.986 | S. cerevisiae deletion strains, locus YKL085W, strain MDH1 (second series), hits give low values 0.98 | S. cerevisiae deletion strains, locus YKL085W, strain MDH1, hits give low values 0.98 | S. cerevisiae deletion strains, locus YKL160W, strain elf1, hits give low values 0.979 | S. cerevisiae deletion strains, locus YKR001C, strain vps1, hits give low values 0.994 | S. cerevisiae deletion strains, locus YKR026C, strain gcn3, hits give low values 0.998 | S. cerevisiae deletion strains, locus YKR091W, strain srl3, hits give low values 1.01 | S. cerevisiae deletion strains, locus YLL001W, strain dnm1, hits give low values 0.973 | S. cerevisiae deletion strains, locus YLL026W, hits give low values 1.01 | S. cerevisiae deletion strains, locus YLL041C, strain sdh2, hits give low values 0.999 | S. cerevisiae deletion strains, locus YLR027C, strain aat2, hits give low values 1.01 | S. cerevisiae deletion strains, locus YLR039C, strain RIC1, hits give low values 0.927 | S. cerevisiae deletion strains, locus YLR058C, strain SHM2, hits give low values 0.978 | S. cerevisiae deletion strains, locus YLR102C, strain apc9, hits give low values 0.984 | S. cerevisiae deletion strains, locus YLR113W, strain HOG1, hits give low values 1 | S. cerevisiae deletion strains, locus YLR221C, strain rsa3, hits give low values 1.01 | S. cerevisiae deletion strains, locus YLR258W, strain gsy2, hits give low values 1 | S. cerevisiae deletion strains, locus YLR262C, strain YPT6 (second series), hits give low values 0.994 | S. cerevisiae deletion strains, locus YLR262C, strain YPT6, hits give low values 1.04 | S. cerevisiae deletion strains, locus YLR268W, strain sec22, hits give low values 0.986 | S. cerevisiae deletion strains, locus YLR320W, strain mms22, hits give low values 0.987 | S. cerevisiae deletion strains, locus YLR330W, strain CHS5, hits give low values 0.993 | S. cerevisiae deletion strains, locus YLR342W, strain FKS1 (second series), hits give low values 1 | S. cerevisiae deletion strains, locus YLR342W, strain FKS1, hits give low values 0.995 | S. cerevisiae deletion strains, locus YLR357W, strain rsc2, hits give low values 0.979 | S. cerevisiae deletion strains, locus YLR370C, strain arc18, hits give low values 0.993 | S. cerevisiae deletion strains, locus YLR371W, strain rom2, hits give low values 0.981 | S. cerevisiae deletion strains, locus YLR384C, strain iki3, hits give low values 0.994 | S. cerevisiae deletion strains, locus YLR418C, strain cdc73, hits give low values 0.97 | S. cerevisiae deletion strains, locus YML016C, strain PPZ1, hits give low values 0.99 | S. cerevisiae deletion strains, locus YML032C, strain rad52, hits give low values 0.984 | S. cerevisiae deletion strains, locus YML120C, strain ndi1, hits give low values 0.999 | S. cerevisiae deletion strains, locus YML124C, strain tub3, hits give low values 0.984 | S. cerevisiae deletion strains, locus YMR058W, strain fet3, hits give low values 1 | S. cerevisiae deletion strains, locus YMR078C, strain ctf18, hits give low values 0.969 | S. cerevisiae deletion strains, locus YMR125W, strain sto1, hits give low values 0.973 | S. cerevisiae deletion strains, locus YMR129W, hits give low values 0.997 | S. cerevisiae deletion strains, locus YMR205C, strain PFK2, hits give low values 0.975 | S. cerevisiae deletion strains, locus YMR223W, strain ubp8, hits give low values 0.957 | S. cerevisiae deletion strains, locus YMR231W, strain pep5, hits give low values 0.993 | S. cerevisiae deletion strains, locus YMR263W, strain SAP30, hits give low values 0.999 | S. cerevisiae deletion strains, locus YMR307W, strain GAS1, hits give low values 1.03 | S. cerevisiae deletion strains, locus YNL067W, strain RPL9B, hits give low values 0.997 | S. cerevisiae deletion strains, locus YNL071W, strain lat1, hits give low values 0.998 | S. cerevisiae deletion strains, locus YNL153C, strain GIM3, hits give low values 0.993 | S. cerevisiae deletion strains, locus YNL183C, strain NPR1, hits give low values 0.969 | S. cerevisiae deletion strains, locus YNL209W, strain ssb2, hits give low values 0.996 | S. cerevisiae deletion strains, locus YNL233W, strain BNI4, hits give low values 0.993 | S. cerevisiae deletion strains, locus YNL248C, strain rpa49, hits give low values 0.988 | S. cerevisiae deletion strains, locus YNL250W, strain rad50, hits give low values 0.974 | S. cerevisiae deletion strains, locus YNL271C, strain bni1, hits give low values 0.978 | S. cerevisiae deletion strains, locus YNL298W, strain CLA4, hits give low values 0.97 | S. cerevisiae deletion strains, locus YNL307C, strain MCK1, hits give low values 0.971 | S. cerevisiae deletion strains, locus YNL322C, strain KRE1 (second series), hits give low values 0.986 | S. cerevisiae deletion strains, locus YNL322C, strain KRE1, hits give low values 0.996 | S. cerevisiae deletion strains, locus YNR049C, strain mso1, hits give low values 0.992 | S. cerevisiae deletion strains, locus YNR052C, strain pop2, hits give low values 0.973 | S. cerevisiae deletion strains, locus YOL006C, strain TOP1, hits give low values 0.968 | S. cerevisiae deletion strains, locus YOL012C, strain htz1 1.24 | S. cerevisiae deletion strains, locus YOL147C, strain pex11, hits give low values 0.982 | S. cerevisiae deletion strains, locus YOR001W, strain rrp6, hits give low values 1.02 | S. cerevisiae deletion strains, locus YOR061W, strain CKA2, hits give low values 0.989 | S. cerevisiae deletion strains, locus YOR069W, strain VPS5, hits give low values 0.989 | S. cerevisiae deletion strains, locus YOR070C, strain gyp1, hits give low values 0.998 | S. cerevisiae deletion strains, locus YOR080W, strain dia2, hits give low values 1 | S. cerevisiae deletion strains, locus YOR083W, strain WHI5, hits give low values 0.988 | S. cerevisiae deletion strains, locus YOR106W, strain vam3, hits give low values 0.976 | S. cerevisiae deletion strains, locus YOR136W, strain idh2, hits give low values 0.984 | S. cerevisiae deletion strains, locus YOR144C, strain elg1, hits give low values 0.987 | S. cerevisiae deletion strains, locus YOR184W, strain ser1, hits give low values 0.971 | S. cerevisiae deletion strains, locus YOR231W, strain MKK1, hits give low values 0.983 | S. cerevisiae deletion strains, locus YOR265W, strain rbl2, hits give low values 1 | S. cerevisiae deletion strains, locus YOR270C, strain vph1, hits give low values 1.02 | S. cerevisiae deletion strains, locus YOR290C, strain snf2, hits give low values 0.949 | S. cerevisiae deletion strains, locus YOR316C, strain cot1, hits give low values 0.98 | S. cerevisiae deletion strains, locus YPL051W, strain arl3, hits give low values 0.992 | S. cerevisiae deletion strains, locus YPL078C, strain atp4, hits give low values 0.992 | S. cerevisiae deletion strains, locus YPL106C, strain sse1, hits give low values 0.998 | S. cerevisiae deletion strains, locus YPL240C, strain hsp82, hits give low values 0.987 | S. cerevisiae deletion strains, locus YPL256C, strain CLN2, hits give low values 0.994 | S. cerevisiae deletion strains, locus YPR119W, strain clb2, hits give low values 0.977 | S. cerevisiae deletion strains, locus YPR141C, strain kar3, hits give low values 0.962 | S. cerevisiae deletion strains, locus YPR163C, strain tif3, hits give low values 0.978 | S. cerevisiae deletion strains, locus YPR167C, strain met16, hits give low values 0.981 | S. cerevisiae deletion strains, strain wtn01, hits give low values 0.989 | S. cerevisiae strains, strain wild type, hits give low values 0.995
